Results: PubChem BioAssay (EPA / NIEHS)
Calls of active or inactive are those of the source. How the source made its calls: active means hit-call score of the fitted dose curve at least 0.9, where 1 is the maximum; inactive means score below 0.9.

How the values were obtained:
[1] = read-out: TIMP metallopeptidase inhibitor 1 (TIMP1), TIMP1 (gene 7076); test: BSK_hDFCGF_TIMP1: BioMAP Diversity Plus: hDFCGF Assay for TIMP metallopeptidase inhibitor 1 (TIMP1) Biomarker Activity (AID 2283062); details: primary human foreskin fibroblasts; actives raise or lower the signal
Outline: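 Primary human foreskin fibroblasts in the hDFCGF system were dosed with compound for 24 h, then TIMP-1 was measured by ELISA. Activity was fitted bidirectionally relative to DMSO control; parallel SRB staining assessed cytotoxicity.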

[2] = read-out: Monokine induced gamma interferon (MIG), CXCL9 (gene 4283); test: BSK_hDFCGF_MIG: BioMAP Diversity Plus: hDFCGF Assay for Monokine induced gamma interferon (MIG) Biomarker Activity (AID 2283063); details: primary human foreskin fibroblasts; actives raise or lower the signal
Outline: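 ELISA read-out of MIG from primary human dermal fibroblasts 24 h post-dosing. Gain or loss of signal fitted bidirectionally, DMSO as baseline.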

[3] = read-out: Matrix Metallopeptidase 1 (MMP1), MMP1 (gene 4312); test: BSK_hDFCGF_MMP1: BioMAP Diversity Plus: hDFCGF Assay for Matrix Metallopeptidase 1 (MMP1) Biomarker Activity (AID 2283064); details: primary human foreskin fibroblasts; actives raise or lower the signal
Outline: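 Primary human foreskin fibroblasts in the hDFCGF system were dosed with test chemical, and MMP1 was measured by ELISA 24 h later. Values come from bidirectional curve fitting against the DMSO baseline.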

[4] = read-out: Vascular cell adhesion molecule 1 (VCAM1), VCAM1 (gene 7412); test: BSK_hDFCGF_VCAM1: BioMAP Diversity Plus: hDFCGF Assay for Vascular cell adhesion molecule 1 (VCAM1) Biomarker Activity (AID 2283065); details: primary human foreskin fibroblasts; actives raise or lower the signal;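 on AC50: VCAM-1 protein level quantified by ELISA after 24 h chemical exposure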
Outline: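 Primary human foreskin fibroblasts (hDFCGF system) were dosed with chemical and VCAM-1 was measured by ELISA 24 h later. Bidirectional curve fitting used DMSO as negative control and activity baseline.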

[5] = read-out: Plasminogen activator inhibitor-1 (PAI1), SERPINE1 (gene 5054); test: BSK_hDFCGF_PAI1: BioMAP Diversity Plus: hDFCGF Assay for Plasminogen activator inhibitor-1 (PAI1) Biomarker Activity (AID 2283066); details: primary human foreskin fibroblasts; actives raise or lower the signal
Outline: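 Primary dermal fibroblasts (human foreskin), hDFCGF system; compound 24 h; PAI-1 by ELISA; bidirectional fit vs DMSO control.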

[6] = read-out: Intercellular Adhesion Molecule 1 (ICAM1), ICAM1 (gene 3383); test: BSK_KF3CT_ICAM1: BioMAP Diversity Plus: KF3CT Assay for Intercellular Adhesion Molecule 1 (ICAM1) Biomarker Activity (AID 2283067); details: primary human keratinocytes with fibroblasts; actives raise or lower the signal
Outline: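 Human keratinocyte plus foreskin fibroblast primary co-culture was exposed to chemical for 24 h. ICAM-1 was then quantified by ELISA, and the data were fit bidirectionally against DMSO as the negative control and baseline.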

[7] = read-out: Interferon-gamma inducible Protein 10 (IP10), CXCL10 (gene 3627); test: BSK_KF3CT_IP10: BioMAP Diversity Plus: KF3CT Assay for Interferon-gamma inducible Protein 10 (IP10) Biomarker Activity (AID 2283068); details: primary human keratinocytes with fibroblasts; actives raise or lower the signal
Outline: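 KF3CT co-culture (keratinocytes + foreskin fibroblasts), 24 h compound, IP-10 by ELISA; bidirectional fit vs DMSO baseline.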

[8] = BSK_KF3CT_SRB: Viability Assessment in the BioMAP Diversity Plus: KF3CT Assay (AID 2283069); details: primary human keratinocytes with fibroblasts;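 further: total protein by sulforhodamine B staining as a cytotoxicity measure; read 24 h after compound addition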
Outline: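 Human primary keratinocyte plus foreskin fibroblast co-culture exposed to chemicals for 24 h. Total protein measured by 0.1% sulforhodamine B staining after 10% TCA fixation, read at 560 nm; bidirectional fitting versus DMSO baseline.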

[9] = read-out: Interleukin-1 alpha (IL1a), IL1A (gene 3552); test: BSK_KF3CT_IL1a: BioMAP Diversity Plus: KF3CT Assay for Interleukin-1 alpha (IL1a) Biomarker Activity (AID 2283070); details: primary human keratinocytes with fibroblasts; actives raise or lower the signal
Outline: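 Human keratinocyte plus foreskin fibroblast primary co-culture, sampled 24 h after chemical dosing. IL-1a measured by ELISA; responses fitted bidirectionally against DMSO baseline (negative control), so gain or loss of signal both count.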

[10] = read-out: TIMP metallopeptidase inhibitor 2 (TIMP2), TIMP2 (gene 7077); test: BSK_KF3CT_TIMP2: BioMAP Diversity Plus: KF3CT Assay for TIMP metallopeptidase inhibitor 2 (TIMP2) Biomarker Activity (AID 2283071); details: primary human keratinocytes with fibroblasts; actives raise or lower the signal
Outline: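 Cells: human keratinocytes co-cultured with foreskin fibroblasts. Treat with chemical, 24 h. Measure TIMP-2 by ELISA; fit curves bidirectionally vs DMSO baseline.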

[11] = read-out: Transforming growth factor beta 1 (TGFb1), TGFB1 (gene 7040); test: BSK_KF3CT_TGFb1: BioMAP Diversity Plus: KF3CT Assay for Transforming growth factor beta 1 (TGFb1) Biomarker Activity (AID 2283072); details: primary human keratinocytes with fibroblasts; actives raise or lower the signal
Outline: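 Primary human skin cells (keratinocytes, foreskin fibroblasts) were co-cultured, exposed to test chemical and sampled at 24 h. TGF-b1 levels were measured by ELISA and fitted bidirectionally relative to DMSO.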

[12] = read-out: C-C motif chemokine 2 (Homo sapiens) (UniProt P13500); test: BSK_KF3CT_MCP1: BioMAP Diversity Plus: KF3CT Assay for Monocyte Chemoattractant Protein 1 (MCP1/CCL2) Biomarker Activity (AID 2283073); details: primary human keratinocytes with fibroblasts; actives raise or lower the signal
Outline: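 Human keratinocyte plus foreskin fibroblast primary co-culture exposed to chemical for 24 h. MCP-1 levels measured by ELISA. Bidirectional curve fitting relative to DMSO negative control as baseline.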

[13] = read-out: Matrix Metallopeptidase 9 (MMP9), MMP9 (gene 4318); test: BSK_KF3CT_MMP9: BioMAP Diversity Plus: KF3CT Assay for Matrix Metallopeptidase 9 (MMP9) Biomarker Activity (AID 2283074); details: primary human keratinocytes with fibroblasts; actives raise or lower the signal;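 on AC50: MMP9 protein level quantified by ELISA in the co-culture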
Outline: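 Keratinocyte plus foreskin fibroblast human primary skin co-culture was dosed with chemical and MMP-9 was quantified by ELISA 24 h later. Bidirectional curve fitting used DMSO as negative control and activity baseline.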

[14] = read-out: CD40, CD40 (gene 958); test: BSK_LPS_CD40: BioMAP Diversity Plus: LPS Assay for CD40 Biomarker Activity (AID 2283076); details: primary human HUVEC with PBMC; actives raise or lower the signal
Outline: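 Primary human umbilical vein endothelial cells co-cultured with peripheral blood mononuclear cells, LPS-stimulated, were dosed with chemical and read 24 h later. CD40 levels were measured by ELISA and fitted bidirectionally against DMSO as negative control and baseline.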

[15] = read-out: E-selectin (Homo sapiens) (UniProt P16581); test: BSK_LPS_Eselectin: BioMAP Diversity Plus: LPS Assay for Eselectin Biomarker Activity (AID 2283077); details: primary human HUVEC with PBMC; actives raise or lower the signal
Outline: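 Human umbilical vein endothelial cells co-cultured with peripheral blood mononuclear cells under LPS stimulation; E-selectin measured by ELISA 24 h after chemical dosing. Activity fitted bidirectionally against DMSO as negative control and baseline.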

[16] = read-out: Interleukin-8 (IL8), CXCL8 (gene 3576); test: BSK_LPS_IL8: BioMAP Diversity Plus: LPS Assay for Interleukin-8 (IL8) Biomarker Activity (AID 2283078); details: primary human HUVEC with PBMC; actives raise or lower the signal
Outline: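 Human umbilical vein endothelial cells co-cultured with PBMC were stimulated with LPS; IL-8 levels were measured by ELISA 24 h after chemical dosing. Activity was fitted bidirectionally against DMSO as negative control and baseline.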

[17] = BSK_LPS_SRB: Viability Assessment in the BioMAP Diversity Plus: LPS Assay (AID 2283079); details: primary human HUVEC with PBMC;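 further: total protein by sulforhodamine B absorbance as a cytotoxicity measure; measured one day after compound addition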
Outline: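 Human umbilical vein endothelial cells co-cultured with PBMC (LPS system) were dosed for 24 h. Total protein was stained with 0.1% sulforhodamine B after 10% TCA fixation, read at 560 nm, and fitted bidirectionally against DMSO baseline.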

[18] = read-out: Interleukin-1 alpha (IL1a), IL1A (gene 3552); test: BSK_LPS_IL1a: BioMAP Diversity Plus: LPS Assay for Interleukin-1 alpha (IL1a) Biomarker Activity (AID 2283080); details: primary human HUVEC with PBMC; actives raise or lower the signal
Outline: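 Human umbilical vein endothelial cells co-cultured with peripheral blood mononuclear cells were LPS-stimulated and exposed to test chemicals for 24 h. IL-1 alpha was quantified by ELISA, with bidirectional curve fitting against DMSO as the negative control and baseline.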

[19] = read-out: Monocyte Chemoattractant Protein-1 (MCP1), CCL2 (gene 6347); test: BSK_LPS_MCP1: BioMAP Diversity Plus: LPS Assay for Monocyte Chemoattractant Protein-1 (MCP1) Biomarker Activity (AID 2283081); details: primary human HUVEC with PBMC; actives raise or lower the signal;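 on AC50: co-culture stimulated with LPS; secreted MCP-1 protein quantified by ELISA in culture supernatant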
Outline: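 HUVEC plus PBMC co-culture (human primary cells, LPS system) exposed to test chemical for 24 h; MCP-1 measured by ELISA. Bidirectional curve fitting against DMSO baseline; parallel SRB total-protein staining flags overt cytotoxicity.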

[20] = read-out: urokinase plasminogen activator (uPA), PLAU (gene 5328); test: BSK_KF3CT_uPA: BioMAP Diversity Plus: KF3CT Assay for urokinase plasminogen activator (uPA) Biomarker Activity (AID 2283075); details: primary human keratinocytes with fibroblasts; actives raise or lower the signal
Outline: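 Human keratinocyte plus foreskin fibroblast primary co-culture exposed to chemical for 24 h. uPA levels were quantified by ELISA, and activity was fitted bidirectionally against a DMSO negative-control baseline.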

Measured: AC50

Chain of E-selectin (Homo sapiens) (P16581 whole entry, looked up): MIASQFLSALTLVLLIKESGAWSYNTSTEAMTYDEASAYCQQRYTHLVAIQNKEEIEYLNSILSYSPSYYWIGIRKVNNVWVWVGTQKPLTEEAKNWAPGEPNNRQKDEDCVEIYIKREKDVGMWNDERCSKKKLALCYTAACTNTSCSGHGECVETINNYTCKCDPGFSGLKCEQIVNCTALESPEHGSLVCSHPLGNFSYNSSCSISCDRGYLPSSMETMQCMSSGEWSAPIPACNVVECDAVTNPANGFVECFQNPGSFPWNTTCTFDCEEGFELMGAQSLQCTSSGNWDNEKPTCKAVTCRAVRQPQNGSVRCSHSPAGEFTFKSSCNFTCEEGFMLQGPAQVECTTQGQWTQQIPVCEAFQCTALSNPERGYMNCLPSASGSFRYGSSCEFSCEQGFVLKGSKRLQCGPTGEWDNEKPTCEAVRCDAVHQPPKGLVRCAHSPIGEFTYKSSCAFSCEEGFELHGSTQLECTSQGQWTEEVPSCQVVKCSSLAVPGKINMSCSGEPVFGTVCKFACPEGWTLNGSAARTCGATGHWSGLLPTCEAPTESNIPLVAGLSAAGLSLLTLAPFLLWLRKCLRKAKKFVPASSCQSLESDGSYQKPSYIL

COc1cc(S(=O)(=O)O)c(C)cc1N=Nc1c(O)ccc2cc(S(=O)(=O)O)ccc12
not listed: [20]
inactive: all other assays above

CC(CO)OC(C)CO (stereo unspecified) (tested in a mixture with another compound)
inactive: all assays above

COc1cc(-c2nc(NC(=O)c3cc4cc(C)cc(C)c4n3CC(=O)O)sc2CCC2CCCCC2)c(OC)cc1Cl
active: [1] 480 nM | [2] 1620 nM | [3] 471 nM | [4] 317 nM | [5] 442 nM | [6] 3230 nM | [7] 1550 nM | [8] 1640 nM | [9] 4260 nM | [10] 1540 nM | [11] 1680 nM | [12] 1380 nM | [13] 1680 nM | [20] 1890 nM | [14] 3160 nM | [15] 8510 nM | [16] 12200 nM | [17] 4610 nM | [18] 4690 nM | [19] 3250 nM

CC(=O)OCCOCCOCCOC(C)=O
not listed: [20]
inactive: all other assays above

OC[C@@H](O)[C@@H](O)[C@H](O)[C@H](O)CO
not listed: [20]
inactive: all other assays above

Cc1cccc(Nc2cc(Cl)nc(SCC(=O)O)n2)c1C
inactive: all assays above

CCCc1cc(=O)[nH]c(=S)[nH]1
not listed: [20]
inactive: all other assays above
